Measured values: PubChem BioAssay (NCI)
This is part of a sample that, as a whole, favours compounds with a hit. Of some 83,000 tested, about 20% had one in any assay.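 48-hour exposure, single concentration, 96-well plates; percent growth endpoint where 0 means no net growth. Active: below 10.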 Unmarked numbers belong to inactive results. Calls of active or inactive are those of the source.

Test system: SK-OV-3 ovarian
Assay: NCI-60 one-dose screen, 48 h (100 = growth as untreated, 0 = no growth, -100 = all killed)
Conditions: 10 µM unless noted
Procedure: Growth inhibition of the SK-OV-3 human tumor cell line is measured as a screen for anti-cancer activity. Cells are grown in 96 well plates and exposed to the test compound for 48 hours. Compounds are tested at a single concentration, which is 10^-5 M for most compounds. The reported endpoint is percent growth (GI% or GIPRCNT), where numbers from 0 - 100% represent growth inhibition, and numbers from -100% - 0 represent cell death. For example, a value of 40 represents 60% growth inhibition. A value of 0 means no net growth occurred over the course of the experiment. A value of -40 indicates 40% of cells at the beginning of the experiment died by the end of the experiment. A value of -100 means all cells are dead at the end of the experiment.
NCI-60 Human Tumor Cell Lines Screen was performed using the standard one-dose NCI protocol, which is described in more detail at https://dtp.cancer.gov/discovery_development/nci-60/default.htm.
Compounds with GIPRCNT values below 10 were considered active. Activity score was based on GIPRCNT using the following formula: […]
Score is 0 for GIPRCNT values of 100 or above, 50 for GIPRCNT values of 0, and 100 for GIPRCNT values of -100.

SMILES | growth
CN(C)CCn1c(=O)c2ccccc2n2nc3ccccc3c12 | 94.5%
Nc1nc(N)c2c(n1)NC(c1cccc(Nc3ccnc4cc(C(F)(F)F)ccc34)c1)CC(c1ccc3c(c1)OCO3)=N2 (stereo not given) | 76.8%
O=c1cc(CNc2cc(F)cc(F)c2)c2ccc(I)cc2[nH]1 | 39%
CNC(=O)c1cc(Oc2ccc3c(c2)sc2nc(-c4cc(C(F)(F)F)cc(C(F)(F)F)c4)cn23)ccn1 | 46.7%
CCOC(=O)C#Cc1c(C(=O)OCC)nnn1[C@@H]1O[C@H](COC)[C@@H](OC)[C@H]1OC | 92.6%
Cc1nc([P+](c2ccccc2)(c2ccccc2)c2ccccc2)c(N2CCCCC2)o1 | 20.6%
Cc1ccc(S(=O)(=O)c2nc(-c3ccccc3)oc2SCC(N)=O)cc1 | 98.3%
C=C1C(=O)O[C@@H]2C3C(=C(C)CC[C@@H]12)CC1O[C@]13C (stereo not given in full) | 118% [6.75 µM]
COc1cc(/C=C/C(=O)c2cccc(-n3cc(-c4ccc(Cl)cc4)[nH]c3=O)c2)ccc1O | 97.9%
Cc1c2cnccc2c(C)c2c1c1cc(CO)ccc1n2C | -43.1% (active)
Cc1nc2sc(C(=O)Nc3ccccn3)c(N)c2cc1C(C)O (stereo not given) | 65.2%
COC(=O)[C@@]1(C)CC[C@]2(C)CC[C@]3(C)C4=CC=C5C(=CC(=O)C(O)=C5C)[C@]4(C)[C@@H](O)C[C@@]3(C)[C@@H]2C1 | 82.4%
COC(=O)c1nc(-c2ccccc2)oc1S(=O)(=O)N1CCCC(C)C1 (stereo not given) | 110%
COC(=O)[C@]1(C)CCC[C@]2(C)[C@H]3C[C@@H]4[C@H]5[C@@H]6CC/C(=N\OCC/C(N)=N/O)[C@H]5[C@@]3(CC[C@H]21)CC4(C(C)C)O6 | 89.9%
CS(=O)(=O)Nc1cc(-c2ccc3ncnc(Nc4ccc5c(cnn5Cc5ccccc5F)c4)c3c2)cnc1Cl | 29.9%
CC1(C)CC[C@]23CC[C@]4(C)[C@H](CC[C@@H]5[C@@]6(C)CCNCC(C)(C)[C@@H]6CC[C@]54C)[C@H]2[C@H]1OC3 | 96.5%
Brc1ccc(Nc2nc(Nc3cnc4ccccc4c3)c3[nH]cnc3n2)cc1 | 68.2%
O=C(Nc1nc(Cl)nc(Nc2ccc(N3CCOCC3=O)cc2)n1)c1ccc(Cl)s1 | 99%
C#Cc1cccc(NC(=O)C2CCCCN2C(=O)CCl)c1 (stereo not given) | 33.1% [8.25 µM]
O=C(NCCNC(c1ccccc1)C(NCCNC(=O)c1ccccc1)c1ccccc1)c1ccccc1 (stereo not given) | 99.9%

SMILES | growth
COC1/C=C/OC2(C)Oc3c(C)c(O)c4c(O)c(c(/C=N/N(c5ccccc5)c5ccccc5)c(O)c4c3C2=O)NC(=O)C(C)=C/C=C/C(C)C(O)C(C)C(O)C(C)C(OC(C)=O)C1C (stereo not given) | 84.8%
CN1c2ccccc2S(=O)(=O)n2c(SCC(=O)Nc3nc4ccc(F)cc4s3)nnc21 | 112%
C(=C(\C1=NCCN1)n1ccc2ccccc21)/c1ccccc1 | 105%
Cc1c2ccccc2nc2cc3c(cc12)[C@H]1CC[C@]2(C)C(=O)CC[C@H]2[C@@H]1CC3 | 124%
COc1ccc(NC(=O)c2ccc(Nc3ncnc4c3cnn4-c3cccc(F)c3)cc2)cc1 | 111%
COc1cc2c(c(OC)c1OC)C(=O)CC(c1cccc(C(=O)Nc3ccc(C#N)cc3)c1)O2 (stereo not given) | 104%
Cc1ccc(C)c2c1sc1nc(N3CCOCC3)c(C#N)c(=O)n12 | 99.4%
Cc1cc(O)cc(-c2nn(C)cc2-c2cc(N3CCOCC3)nc(-c3cccnc3)n2)c1 | 38.5%
CC(=O)c1sc(-c2ccc(F)cc2)cc1O | 102%
CCN(CC)CCCC(Cc1ccccc1)Nc1c2ccc(Cl)cc2nc2ccc(OC)cc12 (stereo not given) | 101%
COc1ccc(C2C3=C(COC3=O)N(CCO)c3cc4c(cc32)OCO4)cc1OC (stereo not given) | 84.1%
Cc1cccc(NC(=O)N/C(N)=N/c2nc3ccccc3s2)c1 | 35.2%
COc1cc(C=Nc2oc(-c3ccccc3)c(-c3ccccc3)c2C#N)cc(CN2CCCC2)c1O | 111%
NS(=O)(=O)c1ccc(C(=O)NN2C(=O)c3ccccc3C2=O)cc1 | 117%
COc1ccc(/C=C2\c3cc(OC)c(OC)c(OC)c3CC[C@@H]2O)cc1F | 22.4%
C#CCOc1ccc2nc(CCl)c(Cl)c(Nc3cccc(C(F)(F)F)c3)c2c1 | 114%
CC1(/C=C/c2ccc(-c3ccccc3)cc2)CCn2cnc3ncnc(c32)N1O (stereo not given) | 19.8%
O=c1oc2c(cnc3ccccc32)cc1-c1cccc(Cl)c1 | 105%
COCCn1cc(-c2nc(-c3c[nH]c4ncccc34)cs2)c2ccccc21 | 54.8%
O=C(Oc1ccc2c(c1)sc1nc(-c3ccccc3)[nH]c(=O)c12)C(F)(F)F | 50.2%
